Pf Dd2 growth – blocks growth of Plasmodium falciparum Dd2 parasites | AID 1159554 | P. falciparum Dd2 growth, SYBR Green, 72 h; hits give low values | activity change, % at 10 µM | 2.3% of 94,000 active; in the data active = activity change below about -80%; inconclusive = no clear call, values can overlap the other calls
T cruzi growth-1 – inhibitors of T. cruzi proliferation; T. cruzi beta-gal in NIH3T3, GalScreen luminescence, 90 h; inhibition, % at 8.34 µM; 5.9% of 77,000 active;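 active = mean inhibition above about 93%, with at least 55% of replicates each passing it, limit read from the data, passing the limit was not always enough; inconclusive = only one of those two conditions holds; inactive = neither condition holds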
C diff growth – inhibitors of Clostridium difficile growth | growth activity, negative = inhibition, % at 16 µg/mL (by protocol) | 0.25% of 86,000 active | AID 1259249 | Clostridium difficile clinical isolate growth, OD600, 24 h; hits give low values;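 active = mean growth activity at or below -80% and every replicate also at or below -80%; inconclusive = mean at or below -80% but some replicate above -80%; inactive = mean growth activity above -80%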
T cruzi growth-2 – blocks T. cruzi growth in NIH3T3 host cells; shares compounds with T cruzi growth-1; inhibition, % at 8.35 µM; T. cruzi beta-gal in NIH3T3, GalScreen luminescence, 90 h; 72% of 5,600 active;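 active = mean replicate inhibition above about 95% and at least 55% of replicates individually reaching it, limit read from the data; inconclusive = only one of the two criteria is met; inactive = neither criterion is met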
T cruzi growth-3 – blocks T. cruzi growth in NIH3T3 host cells; shares compounds with T cruzi growth-1; T. cruzi beta-gal in NIH3T3, GalScreen luminescence, 90 h; inhibition, % at 2.09 µM; 21% of 5,600 active; AID 651740;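 active = mean inhibition above about 95%, with at least 55% of replicates also reaching it, limit read from the data; inconclusive = meets just one of the two conditions; inactive = meets neither condition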
NIH3T3 tox – kills mouse NIH/3T3 fibroblasts; shares compounds with T cruzi growth-1; NIH/3T3 viability, CellTiter-Glo ATP luminescence, 90 h; cytotoxicity (signal decrease), % at 8.35 µM; 14% of 5,600 active; AID 651742;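 active = mean signal decrease across replicates above about 35% based on untreated-well scatter, with enough replicates individually passing, limit read from the data; inconclusive = no rule stated though some were filed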
NIH3T3 tox 2 – kills mouse NIH/3T3 fibroblasts; 56% of 5,600 active; shares compounds with T cruzi growth-1; AID 651744; NIH/3T3 viability, CellTiter-Glo ATP luminescence, 90 h; inhibition, % at 24.9 µM;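 active = mean loss of cell viability signal at or above a set limit, and enough replicates individually reaching it; inconclusive = meets only the mean limit or only the replicate share; inactive = meets neither condition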
Hits are given with their value; 0 = inactive; ? = inconclusive; - = no result given; + = active, no number; ! = repeats disagree. In the library only some 6.8% were active in any assay of this set; here they are far more common.

SMILES | Pf Dd2 growth | T cruzi growth-1 | C diff growth | T cruzi growth-2 | T cruzi growth-3 | NIH3T3 tox | NIH3T3 tox 2
C[C@H](CO)N1C[C@H](C)[C@H](CN(C)Cc2ccc(C(=O)Nc3ccccc3N)cc2)Oc2ccc(NC(=O)C3CC3)cc2CC1=O | 0 | 0 | 0 | - | - | - | -
CNC[C@H]1Oc2cc(C#Cc3ccccn3)ccc2S(=O)(=O)N([C@H](C)CO)C[C@H]1C | 0 | 99 | 0 | 109 | 0 | 0 | 0
CCC(=O)Nc1ccc2c(c1)C(=O)N(C)C[C@H](OC)[C@H](C)CN(C(=O)Cc1ccccn1)[C@@H](C)CO2 | 0 | 0 | - | - | - | - | -
Cc1noc(C)c1NC(=O)Nc1cccc2c1O[C@@H](CN(C)Cc1ccc(Oc3ccccc3)cc1)[C@H](C)CN([C@H](C)CO)C2=O | 0 | 0 | 0 | - | - | - | -
CC(C)NC(=O)NC[C@H]1[C@H](c2ccccc2)[C@H](CO)N1C(=O)c1ccccc1 | 0 | 0 | 0 | - | - | - | -
C[C@H](CO)N1C[C@H](C)[C@@H](CN(C)C(=O)Nc2ccccc2)Oc2ncc(C#CC3CCCCC3)cc2C1=O | 0 | 103 | 0 | 106 | 0 | 0 | 30
CCNC(=O)C[C@H]1CC[C@@H]2[C@@H](COc3ccc(NC(=O)Cc4ccccc4)cc3C(=O)N2C)O1 | 0 | 0 | 0 | - | - | - | -
CCCC#Cc1ccc2c(c1)O[C@@H](CN(C)Cc1cccnc1)[C@@H](C)CN([C@H](C)CO)S2(=O)=O | 0 | 109 | 0 | 101 | 96 | ? | 29
CCc1cnc(N2[C@H](CO)[C@@H](c3ccc(C4=CCCCC4)cc3)[C@@H]2C#N)s1 | 0 | 0 | 0 | - | - | - | -
C[C@@H]1CN([C@H](C)CO)S(=O)(=O)c2ccc(C#Cc3ccccn3)cc2O[C@@H]1CN(C)C | 0 | - | 0 | - | - | - | -
COc1ccc(S(=O)(=O)N(C)C[C@@H]2Oc3ccc(NC(=O)Cc4cn(C)c5ccccc45)cc3C(=O)N([C@H](C)CO)C[C@@H]2C)cc1 | -85.3 | 100.9 | 0 | 97.3 | 0 | 0 | 63.5
O=C(NC[C@H]1[C@H](c2ccccc2)[C@@H](CO)N1C(=O)C1CC1)NC1CCCC1 | 0 | 117 | 0 | 0 | 0 | 0 | 0
COc1ccc([Si](C)(C)[C@H]2[C@H](CCn3cc(CCO)nn3)O[C@@]3(C(=O)N(Cc4cccc(N5CCOC5=O)c4)c4ccccc43)[C@@H]2C)cc1 | - | - | 0 | - | - | - | -
C[C@@H]1CCCCO[C@@H](CN(C)Cc2ccc(Cl)c(Cl)c2)[C@@H](C)CN([C@@H](C)CO)C(=O)c2cc(NC(=O)Nc3ccc4c(c3)OCO4)ccc2O1 | 0 | 0 | 0 | - | - | - | -
CCNC(=O)[C@@H]1[C@@H](CO)[C@@H]2Cn3c(cccc3=O)[C@@H]2N1CC1CCCCC1 | - | + | - | 0 | 0 | 0 | 0
CO[C@H]1CN(C)C(=O)c2cc(NC(C)=O)ccc2OC[C@H](C)N(Cc2cccnc2)C[C@H]1C | 0 | 0 | 0 | - | - | - | -
CO[C@H]1CN(C)C(=O)c2cccc(C#N)c2OCC[C@H]2CC[C@H](OC)[C@@H](CN(C)C(=O)[C@H]1C)O2 | - | 0 | - | - | - | - | -
O=C(c1cccc(F)c1)N1CCCCN2[C@H](CO)[C@H](c3ccc(/C=C/c4ccccc4)cc3)[C@H]2C1 | 0 | 111 | 0 | 102 | 0 | 91 | 104
CCCNC(=O)[C@H]1[C@H](CO)[C@H]2Cn3c(ccc(C4=CCCC4)c3=O)[C@H]2N1C(=O)c1cnccn1 | 0 | 99.2 | 0 | 0 | 0 | 0 | 0
C[C@H]1CN([C@@H](C)CO)S(=O)(=O)c2ccc(/C=C/c3ccccc3)cc2O[C@H]1CN(C)Cc1ccccc1 | 0 | 110 | 0 | 97 | 113 | 0 | 103
COc1ccc(CN(C)C[C@@H]2OCCCC[C@H](C)Oc3ccc(NC(=O)Nc4ccc(OC)cc4)cc3C(=O)N([C@@H](C)CO)C[C@@H]2C)cc1 | -81 | 100 | - | 107 | 0 | 0 | 63
CCCNC(=O)N1[C@H](C#N)[C@H](c2ccccc2C2=CCCCC2)[C@@H]1CO | 0 | - | 0 | - | - | - | -
CNC[C@H]1Oc2ccc(NC(=O)C3CC3)cc2CC(=O)N([C@H](C)CO)C[C@H]1C | 0 | 0 | 0 | - | - | - | -
O=C(NCC[C@@H]1CC[C@@H](NC(=O)c2cnccn2)[C@@H](CO)O1)Nc1ccc(Cl)cc1 | 0 | 0 | 0 | - | - | - | -
COc1ccc(-c2ccc([C@@H]3[C@H](CO)N4CCCCN(S(=O)(=O)c5cccs5)C[C@@H]34)cc2)cc1 | 0 | 0 | 0 | - | - | - | -
SMILES | Pf Dd2 growth | T cruzi growth-1 | C diff growth | T cruzi growth-2 | T cruzi growth-3 | NIH3T3 tox | NIH3T3 tox 2
C/C=C/c1ccc2c(c1)O[C@@H](CN(C)S(=O)(=O)c1ccccc1)[C@@H](C)CN([C@@H](C)CO)S2(=O)=O | 0 | 0 | 0 | - | - | - | -
COCC(=O)Nc1ccc2c(c1)OC[C@@H](C)N(Cc1ccncc1)C[C@H](C)[C@H](OC)CN(C)C2=O | 0 | 0 | 0 | - | - | - | -
CCCC#Cc1ccc([C@@H]2[C@@H](CO)N3CCCCN(CC4CC4)C[C@H]23)cc1 | 0 | 0 | 0 | - | - | - | -
COc1ccc(S(=O)(=O)N(C)C[C@H]2Oc3c(NC(=O)Nc4cccc5ccccc45)cccc3C(=O)N([C@H](C)CO)C[C@@H]2C)cc1 | 0 | 117 | 0 | 108 | 0 | 0 | 0
O=C(C1CCCC1)N1CCCCN2[C@H](C1)[C@@H](c1ccc(C#CC3(O)CCCC3)cc1)[C@@H]2CO | 0 | 0 | 0 | - | - | - | -
N#C[C@H]1[C@@H](c2ccc(C#Cc3ccccc3F)cc2)[C@H](CO)N1C(=O)c1cccnc1 | 0 | 0 | 0 | - | - | - | -
CCC(=O)N1CCCCN2[C@H](CO)[C@@H](c3ccc(/C=C/c4ccccc4)cc3)[C@@H]2C1 | 0 | 0 | 0 | - | - | - | -
COc1ccc(NC(=O)Nc2ccc3c(c2)C(=O)N([C@H](C)CO)C[C@H](C)[C@H](CN(C)Cc2ccc(C(=O)Nc4ccccc4N)cc2)O3)cc1 | 0 | - | 0 | - | - | - | -
CC(C)(O)c1cn([C@H]2C[C@@H]3O[C@@H](CO)CC[C@@H]3O[C@@H]2CCc2ccc(-c3ccncc3)cc2)nn1 | 0 | - | 0 | - | - | - | -
CCCN(C)C[C@@H]1Oc2cc(-c3cncnc3)ccc2S(=O)(=O)N([C@H](C)CO)C[C@@H]1C | 0 | - | 0 | - | - | - | -
CCCC#Cc1cnc2c(c1)C(=O)N([C@H](C)CO)C[C@@H](C)[C@H](CN(C)S(=O)(=O)c1cccc(OC)c1)O2 | 0 | 0 | 0 | - | - | - | -
C[C@H](CO)N1C[C@H](C)[C@H](CN(C)Cc2ccc(Cl)c(Cl)c2)Oc2ccc(NC(=O)Nc3ccc(C(F)(F)F)cc3)cc2C1=O | 0 | 103 | 0 | 98 | 109 | 0 | 108
C[C@H]1CN([C@@H](C)CO)S(=O)(=O)c2ccc(-c3ccc(F)cc3)cc2O[C@@H]1CN(C)C(=O)C1CCCCC1 | 0 | 99 | 0 | 95 | 0 | 0 | 53

Compound activity (PubChem)
